Source: PubChem BioAssay
The list is not random: actives were taken first. Their share in the collection is about 7.1%.
ELG1 genotox = inducers of genotoxicity in HEK293T ELG1-luciferase cells; HEK293T ELG1-luciferase reporter, luminescence, 16 h; actives 1.3% (n = 330,000); AID 504466; Potency, µM (doses to about 46 µM), for the others: top-dose activity change, positive = activation, most hits filed as activators; also: % of control where 0% means no effect; nearly all actives have a fitted effect of over 60% in size
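After overnight (16 hr) compound treatment at 37 °C, ELG1-luciferase HEK293T cells were lysed with ONE-Glo; luminescence quantified 30 min later at room temperature.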
ELG1 DNA repair = ELG1-dependent DNA repair inhibition. HEK293T ELG1-luciferase reporter, luminescence, 16 h; DNA damage induced by 5-fluorouridine. Potency, µM (top dose mostly 46.1 µM), for the others: top-dose activity change, negative = inhibition, usual class: inhibitors. actives 2.3% (n = 330,000). AID 504467; also: % is scaled to controls: 0 for no effect and ±100 for the full control effect; nearly all actives have a fitted effect of over 55% in size
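HEK293T cells expressing luciferase-tagged ELG1 (2,000/well) received 5-Fluorouridine plus compound or DMSO for 16 hr at 37 °C. Luciferase was read by ONE-Glo luminescence after 30 min at room temperature.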
A-T KAP1 phos = potential ataxia-telangiectasia treatment; Potency, µM (series often up to 57.5 µM), for inactives: at the highest dose activation, most hits filed as activators; actives 0.19% (n = 320,000); AID 485349; F2112 A-T fibroblasts, KAP-1 phosphorylation AlphaLISA; neocarzinostatin DNA damage 30 min before lysis; also: % of control where 0% means no effect; nearly all actives have a fitted effect of over 45% in size
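hTERT-immortalized A-T patient fibroblasts (F2112), 500 cells/well in OPTI-MEM, 1% FBS, got compounds for 60 min, then NCS for 30 min at 37C. Lysates were then assayed for phospho-KAP-1 by AlphaLISA (anti-pKAP1 donor, anti-KAP1 acceptor beads), 6 hr at 25C.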
MCF10A rerep = induces DNA re-replication in MCF 10a normal breast cells | MCF 10A DNA re-replication, Hoechst nuclear intensity, 48 h | Potency, µM (top dose mostly 46.1 µM), for inactives: top-dose activity, positive = re-replication, most hits filed as activators | actives 2.9% (n = 350,000); also: % of control where 0% means no effect; nearly all actives have a fitted effect of over 50% in size
p53 reactivation = re-activators of mutant p53; H1299 p53-A138V BP100-luciferase reporter, luminescence, 24 h; Potency, µM (titrated, usually from 92.2 µM), inactives show at the top dose activity change, positive = activation, usual class: activators; actives 0.063% (n = 320,000); AID 504706; also: % of control where 0% means no effect; nearly all actives have a fitted effect of over 45% in size
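H1299 (p53-null), stable ts p53-A138V + BP100-Luc; 1000 cells/well, Opti-MEM/10% FBS; cpd 4 pt, 1:5; 24 h, 37 deg C, 5% CO2; detection reagent 10 min RT; luminescence.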
SW480 rerep = DNA re-replication induction in SW480 cells; AID 624297; actives 1.8% (n = 340,000); Potency, µM (series often up to 46.1 µM), without a hit: top-dose re-replication activation, hits mostly activators; SW480 DNA re-replication, Hoechst DNA content imaging, 48 h; also: % of control where 0% means no effect; nearly all actives have a fitted effect of over 55% in size
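Cells (250 per well) received 23 nL compound or DMSO by pin tool and were kept 48 hr at 37 C, 5% CO2. Nuclei were then stained with Hoechst for 40 min and scanned for DNA content.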
Numbers without * were called inactive; ? = inconclusive; nt = no result given; [ ] = another dose, or the depositor's remark. Calls follow the shape of the dose curve; as a rule, active = well fitted curve in the direction sought with a large enough effect; inconclusive = small, poorly fitted or top-dose-only effect, or another doubt; inactive = no such curve, though single readings can be large; an effect the other way counts as inactive or inconclusive. Potency is read from the fitted curve at half-maximal effect.

SMILES	ELG1 genotox	ELG1 DNA repair	A-T KAP1 phos	MCF10A rerep	p53 reactivation	SW480 rerep
CSCC[C@H](NC(=O)c1cccc(S(=O)(=O)N2CCCCC2)c1)c1nc2ccccc2[nH]1	-2.2%	?	19.0%	4.1%	-1.1%	0.9%
CN1CCN(C(=O)CCN2C(=O)/C(=C\c3ccc(F)cc3)SC2=S)CC1	15.7%	-10.9%	16.7%	?	?	?
COCC(=O)OCc1cc2cccc(C)c2[nH]c1=O	0.0%	3.7%	12.2%	19.7%	-1.2%	22.0%
CN(C)S(=O)(=O)c1cccc(NC(=S)Nc2cccc3cnccc23)c1	-13.8%	20.6µM*	7.3%	20.6µM*	0.0%	?
Cc1cccnc1NC(=O)c1ccc(Cl)c(S(=O)(=O)N2CCCCCC2)c1	-8.6%	?	-10.9%	49.1%	-1.6%	6.1%
COc1ccc(-c2nc3ccccc3s2)cc1NC(C)=O	16.4µM*	?	0.4%	4.3%	?	-11.8%
CCOC(=O)N/N=C\c1ccc([N+](=O)[O-])s1	-14.6%	20.6µM*	-1.1%	9.8%	14.5%	?
Cc1ccc(-c2cc(C(F)(F)F)n3nc(C(=O)Nc4c(C)n(C)n(-c5ccccc5)c4=O)cc3n2)cc1	0.7%	-17.0%	-1.2%	10.9%	-3.9%	1.3%[9.22 µM]
N#Cc1ccc(NC(=O)CNc2cc(S(=O)(=O)N3CCOCC3)ccc2NCC2CCCO2)cc1 (stereo not given)	-2.0%	8.2µM*	-2.1%	-2.3%	-4.9%	-1.3%
C#C[C@@]1(O)CC[C@@H]2[C@H]3CCC4=C/C(=N\O)CC[C@H]4[C@@H]3CC[C@]21CC	nt	nt	nt	?	nt	17.8%
CN(Cc1ccccc1)C(=O)c1ccc(NC(=O)Cc2cccc(NC(=O)C3CCN(C(=O)C4CCC4)CC3)c2)cc1	1.7%	5.17µM*	4.4%	?	19.5%	-29.3%
COc1ccc(-c2cc(C(=O)N/N=C/c3cccnc3)c3cc(C)cc(C)c3n2)cc1	-4.8%	?	-0.1%	16.4µM*	1.6%	?
Cc1ccc(S(=O)(=O)NCC2CCC(C(=O)NCCCN3CCCC3=O)CC2)cc1 (stereo not given)	-0.9%	1.8%	-9.6%	-1.6%	0.5%	-3.1%
O=C(NCCN1C(=O)S/C(=C\c2ccc(Cl)cc2)C1=O)c1ccc(F)c(S(=O)(=O)N2CCOCC2)c1	?	?	-15.9%	2.4%	11.9%	-1.2%
CCN1CCc2c(sc(NC(=O)Nc3ccc(Cl)c(Cl)c3)c2C(N)=O)C1	4.8%	-1.2%	25.1µM*	9.2µM*	2.5%	14.6µM*
CNC(=O)c1cc(S(=O)(=O)N2CC(C)OC(C)C2)ccc1N1CCOCC1 (stereo not given)	-1.2%	-2.0%	0.7%	?	nt	-11.1%
CC(=O)N1CCN(Cc2nc3cc([N+](=O)[O-])ccc3n2C)CC1	1.1%	3.6%	-10.3%	-0.1%	-0.1%	2.91µM*
O=C(O)CC1(CC(=O)NCc2ccc(Cl)cc2)CCCCC1	0.1%	-8.1%	-4.8%	20.6µM*	3.5%	1.7%
COc1ccc(Nc2nc(NCC3CCCO3)c3ccccc3n2)c(OC)c1 (stereo not given)	-21.1%	13µM*	-4.3%	-1.1%	-6.9%	-6.8%
CCOC(=O)N1CCN(c2nc(-c3ccccc3)c3cc(C)ccc3n2)CC1	-2.3%	?	?	4.11µM*	1.7%	?
Cc1ccc([N+](=O)[O-])cc1S(=O)(=O)N(C(=O)c1ccncc1)c1ccc2oc3c(c2c1)CCCC3	-2.7%	5.7%	-0.3%	?	-2.9%	-7.0%
O=C1/C(=C/c2ccc([N+](=O)[O-])cc2)C=C(c2ccccc2)N1c1ccc(O)cc1	-16.0%	?	2.6%	18.4µM*	-7.9%	?
COc1ccc2cc(-c3ccccc3F)ncc2c1	?	?	10.2%	?	?	0.7%
O=C(Nc1cccc(C(F)(F)F)c1)C1CC(=O)N(CCc2ccccc2)C1 (stereo not given)	0.6%	3.6%	-6.3%	-14.2%	-4.0%	5.5%
Oc1c(CN2CCCCC2)cc(Br)c2cccnc12	-5.4%	?	?	23.1µM*	-13.8%	?
SMILES	ELG1 genotox	ELG1 DNA repair	A-T KAP1 phos	MCF10A rerep	p53 reactivation	SW480 rerep
c1ccc2c(N3CCCCC3)nc(N3CCCCC3)nc2c1	-8.7%	-1.1%	9.0%	-3.6%	5.5%	-6.1%
O=C(O)c1ccc(-c2ccc(/C=C3\NC(=O)N(Cc4ccc(Cl)cc4)C3=O)o2)cc1Cl	1.8%	3.8%	-1.0%	11.2µM*	-4.2%	7.31µM*
O=C(OCC(=O)N(CCc1ccccc1)Cc1ccccc1)c1ccccc1NCCO	-17.2%	-4.7%	9.4%	4.0%	1.7%	18.1%
C=CCn1c(-c2ccccc2)c[nH]c1=S	13µM*	?	nt	19.7%	?	?
Cc1ccc(C(=O)C(C)OC(=O)Cn2c(C)csc2=O)cc1 (stereo not given)	4.5%	-0.9%	3.5%	1.2%	12.1%	0.0%
CSc1nnc(C)c(/C=C/NOCc2ccc(Cl)cc2)n1	-5.9%	8.3%	12.2%	?	0.8%	7.8%
Cc1cc2nc(N3C(=O)CNC3=S)sc2cc1C	18.3µM*	?	6.0%	14.6µM*	-3.8%	?
COc1cc(/C=N/NC(=O)c2cc(C3CC3)[nH]n2)ccc1O	-1.4%	3.8%	10.6%	-7.7%	-0.6%	25.2%
O=[N+]([O-])c1cccc(S(=O)(=O)Nc2nc3ccccc3nc2Nc2cccc(S(=O)(=O)N3CCCCC3)c2)c1	-8.9%	2.06µM*	1.9%	7.9%	15.5%	9.0%
O=[N+]([O-])c1cccc(S(=O)(=O)Nc2ccc(S(=O)(=O)N3CCCC3)cc2)c1	nt	nt	nt	15.7%	nt	-4.1%
CCOC(=O)c1cc2sccc2n1CCCN1C(=O)c2ccccc2C1=O	-10.5%	-2.6%	9.9%	20.6µM*	-7.7%	9.5%
CCN(CC(=O)NCc1ccc(Cl)cc1)CC(=O)NC1(C#N)CCCC1	1.3%	6.7%	4.7%	1.4%	3.3%	-0.5%
CCOC(=O)CN1C(=O)S/C(=C\c2ccc(-c3cccc(C(=O)O)c3C)o2)C1=O	nt	nt	nt	21.2%	nt	15.2%
CC(=O)c1c[nH]c(C(=O)Nc2ccc(N3CCCCCC3)cc2)c1	11.6%	?	-2.0%	-0.2%	?	-5.3%
CCOc1ccc(S(=O)(=O)N2CCCCC2)cc1NC(=O)CCNC(=O)c1ccco1	2.4%	0.4%	-5.5%	3.7%	4.1%	-5.7%
COc1cc(/C=N/NC(=O)c2ccc3ccccc3c2)ccc1Oc1ccc([N+](=O)[O-])cn1	-9.3%	16.4µM*	-2.9%	-4.6%	-18.8%	-4.9%
COc1ccc(CCn2c(C)cc(C(=O)CN3C(=O)C(=O)N(C4CCCC4)C3=O)c2C)cc1OC	-5.6%	?	1.4%	0.1%	-7.1%	-40.2%
CN1/C(=C\C(=O)COC(=O)c2ccc(O)cc2)C(C)(C)c2ccccc21	-6.8%	20.6µM*	3.3%	1.8%	-2.6%	-28.1%
